This passage reports composite z-score results from PubChem BioAssay.

This test is described as follows: probe aShh binding to arrayed compounds – biochemical, biotinylated probe, 635/667 nm fluorescence, primary screen (AID 1114).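 Further: probe is biotin-labelled aShh protein from a stem cell growth factor screen; measures binding of labelled protein to compounds printed on the slide; score merges feature fluorescence at 667 nm with signal-to-noise.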 Conditions: small-molecule microarray, higher = more signal.
`CCOC(=O)[C@H](Cc1ccccc1)NC(=O)CCC1CC(OC(=O)NCc2cccc3ccccc23)CC2(CCCC(COC(=O)NCc3ccc4c(c3)OCO4)O2)O1` (stereo partly specified) came in with a composite z-score of 0.214.

`COc1cccc([C@H]2Oc3ccc(OC)cc3C(=NO[C@@H](C)c3cc(-c4c(C)cc(C)cc4C)no3)[C@@H]2O)c1` came in with a composite z-score of -0.195.

For the compound `CC(=O)OC[C@H]1O[C@H](C#CCCc2ccccc2)C=C[C@@H]1OC(C)=O`, the composite z-score came to 0.0204.

Compound `CC(C)=NO[C@@H](C)c1cn([C@H](CO)Cc2ccccc2)nn1` came in with a composite z-score of -0.0794.

On to `COC(=O)C(C(=O)OC)C1CCCC(=O)C1` (stereo unspecified), for which the composite z-score is -0.107.

The compound `COC(=O)CC=C[C@@H](C)[C@@H](C=NOC[C@@H](C)[C@H](OCc1ccccc1)C(C)C)OC` had a composite z-score of -0.19.

The compound `COc1ccc(O[C@H]2C=C[C@@H](c3ccccc3)O[C@@H]2COC(=O)NCc2cccc3ccccc23)cc1` showed a composite z-score of 0.23.

For `CC(C)CON=C1C[C@@H](O)[C@@H](O)[C@@H]2[C@@H]3C(=O)N(C(C)(C)C)C(=O)[C@@H]3CC[C@@H]12`, the composite z-score was -0.229.

`CON=C(C)CCN1CCCCc2nc(C)c(C)cc21` showed a composite z-score of -0.147.

`O=C1[C@H]2[C@H]3[C@H](O)[C@H](O)CC(=NO[C@@H]4O[C@H](CO)[C@@H](O)[C@H](O)[C@H]4O)[C@@H]3CC[C@H]2C(=O)N1C[C@@H]1CCCO1` had a composite z-score of -0.0769.

The compound `CCN1C(=O)[C@H]2[C@@H]3C(=CC[C@H]2C1=O)C(=O)[C@H]1O[C@H]1[C@H]3O` yielded a composite z-score of -0.138.

`CC=CC1=C(CO)[C@H](O)[C@H]2O[C@H]2[C@@H]1O` came in with a composite z-score of -0.282.

As to `CC(=O)OC[C@H]1O[C@H](CC=NOC[C@@H](O)[C@H]2O[C@@H]3OC(C)(C)O[C@@H]3[C@H]2O)C=C[C@@H]1OC(C)=O`, the composite z-score was 0.179.

In the case of `CO[C@H]1COC(=O)CC=C[C@H](C)[C@H](OC)COC(=O)[C@@H](C)NC(=O)CC=C[C@@H]1C`, the composite z-score is -0.0681.

Take `C#CCCCON=C1C[C@@H](O)[C@@H](O)[C@@H]2[C@@H]3C(=O)N([C@@H](C)c4ccccc4)C(=O)[C@@H]3CC[C@@H]12`: the composite z-score was -0.0553.

The compound `C=CC[C@@H]1C=C[C@H](ON=C(C)CCN2CCCc3nc(C)c(C)cc32)[C@@H](CO)O1` had a composite z-score of 0.586.

For `CCOC(=O)[C@H](CC(C)C)NC(=O)CCC1CC(OC(=O)NCCc2ccc(F)cc2)CC2(CCCC(COC(=O)NCCOC)O2)O1` (stereo partly specified), the composite z-score is -0.0769.

Regarding `CC(CCC(=O)OC[C@H]1O[C@H](C#Cc2ccccc2)C=C[C@@H]1Oc1ccc(C)cc1)=NOC[C@@H](C)[C@H](OCc1ccccc1)C(C)C`, the composite z-score was -0.899.

Regarding `COc1ccc(O[C@H]2C=C[C@@H](c3ccccc3)O[C@@H]2CO)cc1`, the composite z-score turned out to be 0.0278.

Compound `CCOC(=O)CCN1C(=O)[C@H]2[C@H]3[C@H](O)[C@H](O)CC(=NOCC(C)C)[C@@H]3CC[C@H]2C1=O` showed a composite z-score of -0.0471.

`CO[C@H]1COC(=O)[C@H](CCSC)NC(=O)CC=C[C@@H](C)[C@H](OC)COC(=O)[C@@H](OCc2ccccc2)C=C[C@@H]1C` returned a composite z-score of -0.221.

With `CC(CCC(=O)OC[C@H]1O[C@H](C#Cc2ccccc2)C=C[C@@H]1Oc1ccc(C)cc1)=NO[C@@H](C)c1cc(-c2c(C)cc(C)cc2C)no1`, the composite z-score stood at 0.0121.

For the compound `CC(C)[C@@H](OCc1ccccc1)[C@H](C)C=NO[C@H](C)c1cn([C@@H]2COC[C@H]2O)nn1`, the composite z-score was -0.206.

`CCOC(=O)CCN1C(=O)[C@H]2[C@H]3[C@H](O)[C@H](O)CC(=O)[C@@H]3CC[C@H]2C1=O` returned a composite z-score of -0.138.

`COC(OC)[C@@H](C)[C@H](OC)[C@@H](C)[C@H](OC)c1ccccc1`: the composite z-score is -0.273.

With `C=CC[C@@H]1C=C[C@H](ON=C(C)CCN2CCCCc3nc(C)c(C)cc32)[C@@H](CO)O1`, the composite z-score turned out to be 0.0684.

`CC(C)=CCCC(C)=CCON=C1C[C@@H](O)[C@@H](O)[C@@H]2[C@@H]3C(=O)N(Cc4ccc5c(c4)OCO5)C(=O)[C@@H]3CC[C@H]12` displayed a composite z-score of -0.2.

As to `COc1cccc([C@H]2Oc3ccc(OC)cc3C(=NOCC[C@@H]3C=C[C@H](OC(C)=O)[C@@H](COC(C)=O)O3)[C@@H]2O)c1`, the composite z-score was -0.0553.

With `COC(=O)[C@H](C)NC(=O)CCC1CC(OC(=O)NCc2ccc3c(c2)OCO3)CC2(CCCC(COC(=O)NCCC(C)C)O2)O1` (stereo partly specified), the composite z-score was -0.0553.

Consider `O=C1[C@H]2CCn3c(=O)n(-c4ccccc4)c(=O)n3[C@H]2[C@H](O)[C@@H]2O[C@H]12`, for which the composite z-score is -0.124.

In the case of `C[C@]12CCC3c4ccc(OCC5CO5)cc4CCC3C1CC[C@@H]2O` (stereo partly specified), the composite z-score worked out at 0.0062.

In turn, `CCN1C(=O)[C@H]2[C@H]3[C@H](O)[C@H](O)CC(=NNC(=O)OCc4ccccc4)[C@H]3CC[C@H]2C1=O` showed a composite z-score of 0.0637.

`CCN1C(=O)[C@H]2[C@H]3[C@H](O)[C@H](O)CC(=NOCC=C(C)CCC=C(C)C)[C@@H]3CC[C@H]2C1=O` registered a composite z-score of -0.282.

On to `CCOC(=O)[C@H](Cc1ccccc1)NC(=O)CCC1CC(OC(=O)NCc2cccc3ccccc23)CC2(CCCC(COC(=O)NCCc3ccccc3OC)O2)O1` (stereo partly specified), for which the composite z-score amounted to 0.191.

Take `CON=C1c2cc(OC)ccc2O[C@H](c2cccc(OC)c2)[C@H]1O`: the composite z-score is 0.172.

Regarding `CCOC(=O)[C@H](CC(C)C)NC(=O)CCC1CC(OC(=O)NCc2ccc3c(c2)OCO3)CC2(CCCC(COC(=O)NCCC(C)C)O2)O1` (stereo partly specified), the composite z-score was -0.283.
